Reference: ChEMBL document CHEMBL3988442, “University of Dundee, Small-Polar-MMV Screening Library” (2021)
For some of these results: Results with a measured potency or affinity are listed apart.

Assays:
[1] = target: Protein translocase subunit SecA (Escherichia coli (strain K12)) (UniProt P10408); assay: Assay to Identify E. coli SecA ATPase Inhibitors; type: functional; set-up: scale not given: direction of the effect not stated beside the values; conditions: 30 µM
[2] = target: T1, Ubiquitin-activating enzyme e1, putative (Leishmania donovani (strain BPK282A1)) (UniProt E9BSI1); assay: Leishmania donovani Ubiquitin Activating Enzyme (LdE1); type: functional; set-up: scale not given: direction of the effect not stated beside the values; conditions: 30 µM
T1 sequence (whole entry): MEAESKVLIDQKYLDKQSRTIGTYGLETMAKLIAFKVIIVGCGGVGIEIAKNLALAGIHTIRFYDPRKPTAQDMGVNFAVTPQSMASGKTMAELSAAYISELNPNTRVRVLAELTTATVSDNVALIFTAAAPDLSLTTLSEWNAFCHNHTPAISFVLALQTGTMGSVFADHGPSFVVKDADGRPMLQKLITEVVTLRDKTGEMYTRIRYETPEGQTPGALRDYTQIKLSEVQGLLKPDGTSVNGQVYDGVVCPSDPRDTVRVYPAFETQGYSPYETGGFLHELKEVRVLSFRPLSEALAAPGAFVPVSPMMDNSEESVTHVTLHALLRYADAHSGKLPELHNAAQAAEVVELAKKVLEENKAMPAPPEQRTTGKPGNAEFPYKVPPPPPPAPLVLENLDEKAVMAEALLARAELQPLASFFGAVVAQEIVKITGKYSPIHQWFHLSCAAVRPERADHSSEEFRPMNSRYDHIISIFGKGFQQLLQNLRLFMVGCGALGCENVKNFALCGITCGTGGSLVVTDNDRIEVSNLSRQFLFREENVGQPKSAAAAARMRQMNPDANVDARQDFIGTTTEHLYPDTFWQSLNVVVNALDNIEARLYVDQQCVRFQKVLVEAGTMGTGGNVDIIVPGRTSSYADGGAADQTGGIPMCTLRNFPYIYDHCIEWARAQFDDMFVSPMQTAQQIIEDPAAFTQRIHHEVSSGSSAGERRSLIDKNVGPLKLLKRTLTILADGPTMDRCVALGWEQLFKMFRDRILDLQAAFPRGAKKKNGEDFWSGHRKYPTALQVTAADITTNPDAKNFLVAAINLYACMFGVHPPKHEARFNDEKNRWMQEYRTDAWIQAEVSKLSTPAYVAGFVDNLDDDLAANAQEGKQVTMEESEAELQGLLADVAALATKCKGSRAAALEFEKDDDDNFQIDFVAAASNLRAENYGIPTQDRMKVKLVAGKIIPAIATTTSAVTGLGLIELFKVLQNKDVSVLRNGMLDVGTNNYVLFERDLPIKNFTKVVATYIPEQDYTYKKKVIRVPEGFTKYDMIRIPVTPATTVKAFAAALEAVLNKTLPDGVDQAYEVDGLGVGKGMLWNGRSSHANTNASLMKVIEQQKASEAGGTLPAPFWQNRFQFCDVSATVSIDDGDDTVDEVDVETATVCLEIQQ

[3] = target: T2, Aspartate--tRNA(Asp/Asn) ligase (Mycobacterium tuberculosis (strain ATCC 25618 / H37Rv)) (UniProt P9WFW3); assay: Assay for Asp RNA synthetase-1 from Mycobacterium tuberculosis; type: functional; set-up: scale not given: direction of the effect not stated beside the values; conditions: 30 µM; further: in the data most compounds retested in dose-response had high values
T2 sequence (whole entry): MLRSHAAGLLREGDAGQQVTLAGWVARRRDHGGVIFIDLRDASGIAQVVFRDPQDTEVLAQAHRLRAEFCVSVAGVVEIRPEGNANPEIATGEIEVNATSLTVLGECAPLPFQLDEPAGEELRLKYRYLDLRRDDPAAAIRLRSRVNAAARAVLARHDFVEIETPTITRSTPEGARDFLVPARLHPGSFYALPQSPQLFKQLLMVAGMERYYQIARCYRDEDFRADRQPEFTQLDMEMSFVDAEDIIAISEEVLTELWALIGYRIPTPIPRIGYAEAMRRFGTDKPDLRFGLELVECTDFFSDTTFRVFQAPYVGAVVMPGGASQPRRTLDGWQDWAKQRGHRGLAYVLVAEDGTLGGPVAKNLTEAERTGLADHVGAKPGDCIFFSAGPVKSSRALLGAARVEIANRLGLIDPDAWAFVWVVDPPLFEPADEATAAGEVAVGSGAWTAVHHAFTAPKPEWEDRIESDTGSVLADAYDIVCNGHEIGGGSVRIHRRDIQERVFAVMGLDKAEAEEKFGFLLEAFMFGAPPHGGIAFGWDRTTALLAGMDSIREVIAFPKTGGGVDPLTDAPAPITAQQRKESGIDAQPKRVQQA

[4] = target: AMP-activated protein kinase, AMPK (Homo sapiens) (UniProt P54646+O43741+P54619+Q9UGJ0+Q9Y478+Q13131+Q9UGI9); assay: AMP-dependent Kinase enzyme assay. An in vitro enzyme assay that detects ADP turnover that is directly proportional to AMPK activity. This uses naive AMPK that is activated during the assay with MK-8722; type: functional; set-up: scale not given: direction of the effect not stated beside the values; conditions: 30 µM
[5] = target: Sialic acid-binding Ig-like lectin 9 (Homo sapiens) (UniProt Q9Y336); assay: Hs-Siglec9 ALPHAscreen SOP 20170721; set-up: scale not given: direction of the effect not stated beside the values; conditions: 10 µM
Sequence of Sialic acid-binding Ig-like lectin 9 (Homo sapiens) (Q9Y336 whole entry): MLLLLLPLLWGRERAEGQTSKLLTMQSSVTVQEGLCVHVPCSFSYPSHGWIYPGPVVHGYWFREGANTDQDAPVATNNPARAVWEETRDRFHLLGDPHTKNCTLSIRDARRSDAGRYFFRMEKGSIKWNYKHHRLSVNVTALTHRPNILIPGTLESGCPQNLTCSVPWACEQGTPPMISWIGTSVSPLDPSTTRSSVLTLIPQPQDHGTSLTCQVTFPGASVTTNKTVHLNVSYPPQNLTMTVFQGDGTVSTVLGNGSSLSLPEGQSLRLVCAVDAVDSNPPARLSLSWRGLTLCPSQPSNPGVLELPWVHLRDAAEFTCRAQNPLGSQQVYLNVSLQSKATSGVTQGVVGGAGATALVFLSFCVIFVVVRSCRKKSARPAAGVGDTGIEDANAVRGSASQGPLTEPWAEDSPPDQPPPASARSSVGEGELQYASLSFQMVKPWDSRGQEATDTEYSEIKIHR

[6] = system: Trypanosoma cruzi; assay: Trypanosoma cruzi phosphomannomutase and mannose-1-phosphate guanylyltransferase assay; type: functional; set-up: scale not given: direction of the effect not stated beside the values; conditions: 10 µM
[7] = target: T3, Arginase-2, mitochondrial (Homo sapiens) (UniProt P78540); assay: in vitro enzyme assay to detect the production of urea directly proportional to the activity of Arginase II; type: functional; set-up: scale not given: in the data most compounds retested in dose-response had high values
T3 sequence (whole entry): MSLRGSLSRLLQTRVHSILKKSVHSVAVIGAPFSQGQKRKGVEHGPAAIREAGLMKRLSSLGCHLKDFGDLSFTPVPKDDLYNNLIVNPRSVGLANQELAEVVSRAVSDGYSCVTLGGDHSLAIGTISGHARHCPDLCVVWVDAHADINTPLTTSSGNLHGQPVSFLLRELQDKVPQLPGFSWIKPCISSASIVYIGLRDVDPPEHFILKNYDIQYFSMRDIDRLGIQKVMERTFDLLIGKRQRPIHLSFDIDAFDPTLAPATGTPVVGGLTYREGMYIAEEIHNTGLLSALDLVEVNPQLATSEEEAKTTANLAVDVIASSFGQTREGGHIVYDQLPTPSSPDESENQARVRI

[8] = target: T4, Proteasome subunit beta (Trypanosoma cruzi) (UniProt O96673); assay: Trypanosoma cruzi proteasome chymotrypsin-like activity (TcProtChymo) assay.; type: functional; set-up: scale not given: in the data most compounds retested in dose-response had high values; conditions: 9.37 µM
T4 sequence (whole entry): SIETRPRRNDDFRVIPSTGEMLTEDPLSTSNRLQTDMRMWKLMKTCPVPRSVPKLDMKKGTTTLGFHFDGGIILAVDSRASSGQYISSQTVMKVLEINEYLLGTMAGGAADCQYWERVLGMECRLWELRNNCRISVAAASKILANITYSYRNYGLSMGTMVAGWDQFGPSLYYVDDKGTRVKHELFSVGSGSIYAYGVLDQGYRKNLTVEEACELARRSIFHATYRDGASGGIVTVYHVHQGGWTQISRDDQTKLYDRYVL

[9] = organism: Homo sapiens; assay: To identify inhibition of the IFN signalling (Jak-Stat) pathway via expression of an eGFP reporter gene under the control of an IFN-stimulated response element (ISRE) containing MxA promoter.; type: functional; set-up: scale not given: direction of the effect not stated beside the values; conditions: 30 µM
[10] = target: Shiga toxin 2 (Escherichia coli O157:H7) (UniProt P09385+P09386); assay: E. coli 0.157:H7 Shiga Toxin SOP - stx2 screening assay; type: functional; set-up: scale not given: direction of the effect not stated beside the values; conditions: 30 µM
[11] = target: T5, Tyrosyl-tRNA synthetase, putative (Trypanosoma cruzi (strain CL Brener)) (UniProt Q4DSP6); assay: Trypanosoma cruzi tyrosyl tRNA synthetase (TcYRS) _High Tyrosine SOP; type: functional; set-up: scale not given: in the data most compounds retested in dose-response had high values; conditions: 30 µM
T5 sequence (whole entry): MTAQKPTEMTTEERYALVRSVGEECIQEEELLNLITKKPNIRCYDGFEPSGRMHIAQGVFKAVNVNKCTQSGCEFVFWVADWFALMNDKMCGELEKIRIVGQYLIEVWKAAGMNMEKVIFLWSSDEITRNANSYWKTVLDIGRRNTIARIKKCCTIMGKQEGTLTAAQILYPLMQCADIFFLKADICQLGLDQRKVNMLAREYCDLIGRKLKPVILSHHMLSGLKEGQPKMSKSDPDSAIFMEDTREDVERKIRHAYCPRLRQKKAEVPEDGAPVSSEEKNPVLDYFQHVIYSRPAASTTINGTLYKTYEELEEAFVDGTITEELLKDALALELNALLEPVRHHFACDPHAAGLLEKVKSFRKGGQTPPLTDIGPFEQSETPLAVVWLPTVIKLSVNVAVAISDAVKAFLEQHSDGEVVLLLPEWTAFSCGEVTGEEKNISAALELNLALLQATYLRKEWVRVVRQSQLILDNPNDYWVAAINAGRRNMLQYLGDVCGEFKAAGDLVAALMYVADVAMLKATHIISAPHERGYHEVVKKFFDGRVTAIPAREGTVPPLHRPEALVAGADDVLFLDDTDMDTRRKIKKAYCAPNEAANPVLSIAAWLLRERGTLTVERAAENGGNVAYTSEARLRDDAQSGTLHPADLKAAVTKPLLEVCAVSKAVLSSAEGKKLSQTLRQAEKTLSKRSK

[12] = target: T5, Tyrosyl-tRNA synthetase, putative (Trypanosoma cruzi (strain CL Brener)); assay: Trypanosoma cruzi tyrosyl tRNA synthetase (TcYRS) SOP; type: functional; set-up: scale not given: direction of the effect not stated beside the values; conditions: 30 µM
[13] = target: Chromo domain-containing protein 1 (Saccharomyces cerevisiae (strain ATCC 204508 / S288c) (Baker's yeast)) (UniProt P32657); assay: ScCHD-1 Enzyme Inhibition Assay; type: functional; set-up: scale not given: in the data most compounds retested in dose-response had high values; conditions: 30 µM
Sequence of Chromo domain-containing protein 1 (Saccharomyces cerevisiae (strain ATCC 204508 / S288c) (Baker's yeast)) (P32657 whole entry, the tested form may be a part): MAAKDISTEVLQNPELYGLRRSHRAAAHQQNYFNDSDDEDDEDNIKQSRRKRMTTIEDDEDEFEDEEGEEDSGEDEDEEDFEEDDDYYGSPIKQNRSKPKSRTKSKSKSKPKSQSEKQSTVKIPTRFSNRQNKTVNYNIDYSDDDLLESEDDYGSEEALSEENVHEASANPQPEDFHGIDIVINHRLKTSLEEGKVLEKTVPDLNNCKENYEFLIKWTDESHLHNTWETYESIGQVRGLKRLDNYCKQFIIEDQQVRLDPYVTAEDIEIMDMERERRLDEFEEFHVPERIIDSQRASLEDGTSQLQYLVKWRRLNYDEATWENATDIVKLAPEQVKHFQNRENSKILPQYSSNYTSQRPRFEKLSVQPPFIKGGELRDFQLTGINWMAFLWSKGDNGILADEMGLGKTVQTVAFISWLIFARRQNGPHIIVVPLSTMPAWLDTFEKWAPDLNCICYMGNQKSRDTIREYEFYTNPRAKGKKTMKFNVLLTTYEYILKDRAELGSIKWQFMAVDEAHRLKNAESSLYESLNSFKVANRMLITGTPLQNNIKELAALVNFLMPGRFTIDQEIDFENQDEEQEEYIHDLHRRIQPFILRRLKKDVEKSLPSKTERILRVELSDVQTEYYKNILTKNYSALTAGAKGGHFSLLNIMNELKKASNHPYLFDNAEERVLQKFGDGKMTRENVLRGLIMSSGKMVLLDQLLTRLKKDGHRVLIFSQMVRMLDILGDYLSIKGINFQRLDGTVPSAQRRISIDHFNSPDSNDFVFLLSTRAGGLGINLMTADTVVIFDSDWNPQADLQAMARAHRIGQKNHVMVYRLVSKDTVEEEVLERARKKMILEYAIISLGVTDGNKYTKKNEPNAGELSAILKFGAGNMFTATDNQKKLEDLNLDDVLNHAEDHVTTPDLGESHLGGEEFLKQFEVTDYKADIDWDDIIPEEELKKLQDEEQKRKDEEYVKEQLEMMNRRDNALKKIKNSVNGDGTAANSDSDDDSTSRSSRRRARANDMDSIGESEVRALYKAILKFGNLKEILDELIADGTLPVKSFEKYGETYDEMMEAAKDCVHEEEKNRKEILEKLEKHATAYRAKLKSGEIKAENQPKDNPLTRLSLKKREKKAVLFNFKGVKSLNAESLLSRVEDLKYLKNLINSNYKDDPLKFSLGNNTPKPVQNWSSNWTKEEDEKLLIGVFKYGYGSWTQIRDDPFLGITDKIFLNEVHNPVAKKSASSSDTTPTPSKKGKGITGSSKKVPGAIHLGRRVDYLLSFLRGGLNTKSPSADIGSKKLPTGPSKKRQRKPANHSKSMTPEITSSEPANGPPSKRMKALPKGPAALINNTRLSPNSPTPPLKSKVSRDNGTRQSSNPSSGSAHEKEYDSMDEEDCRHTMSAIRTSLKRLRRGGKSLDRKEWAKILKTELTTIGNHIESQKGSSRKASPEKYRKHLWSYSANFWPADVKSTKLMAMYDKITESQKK

[14] = target: T6, Methionyl-tRNA synthetase, putative (Leishmania donovani (strain BPK282A1)) (UniProt E9BF75); assay: Leishmania donovani Methionine tRNA synthetase (LdMetRS):v7. Dose response assay; type: functional; set-up: conc 80 nM, time 150 minutes
T6 sequence (whole entry): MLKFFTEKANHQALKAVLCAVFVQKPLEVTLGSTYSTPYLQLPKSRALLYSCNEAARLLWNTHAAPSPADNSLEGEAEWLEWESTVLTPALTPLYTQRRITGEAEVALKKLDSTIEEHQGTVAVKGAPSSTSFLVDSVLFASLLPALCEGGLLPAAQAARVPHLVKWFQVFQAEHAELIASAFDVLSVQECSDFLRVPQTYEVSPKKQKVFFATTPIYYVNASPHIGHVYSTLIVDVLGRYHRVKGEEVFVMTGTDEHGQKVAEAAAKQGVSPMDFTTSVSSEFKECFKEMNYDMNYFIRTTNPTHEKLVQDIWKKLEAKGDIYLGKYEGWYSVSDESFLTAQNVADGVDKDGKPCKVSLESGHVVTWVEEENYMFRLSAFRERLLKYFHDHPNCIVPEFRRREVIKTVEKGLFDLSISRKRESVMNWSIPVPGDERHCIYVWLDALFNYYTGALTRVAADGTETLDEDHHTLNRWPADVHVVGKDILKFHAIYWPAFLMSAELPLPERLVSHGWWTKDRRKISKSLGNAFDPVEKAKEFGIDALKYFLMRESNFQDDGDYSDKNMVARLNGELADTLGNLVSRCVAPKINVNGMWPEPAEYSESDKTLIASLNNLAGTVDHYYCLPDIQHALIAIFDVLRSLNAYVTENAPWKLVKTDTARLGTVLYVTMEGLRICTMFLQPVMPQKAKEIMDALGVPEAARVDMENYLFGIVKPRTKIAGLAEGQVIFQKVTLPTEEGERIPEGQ

Sequence of Protein translocase subunit SecA (Escherichia coli (strain K12)) (P10408 whole entry): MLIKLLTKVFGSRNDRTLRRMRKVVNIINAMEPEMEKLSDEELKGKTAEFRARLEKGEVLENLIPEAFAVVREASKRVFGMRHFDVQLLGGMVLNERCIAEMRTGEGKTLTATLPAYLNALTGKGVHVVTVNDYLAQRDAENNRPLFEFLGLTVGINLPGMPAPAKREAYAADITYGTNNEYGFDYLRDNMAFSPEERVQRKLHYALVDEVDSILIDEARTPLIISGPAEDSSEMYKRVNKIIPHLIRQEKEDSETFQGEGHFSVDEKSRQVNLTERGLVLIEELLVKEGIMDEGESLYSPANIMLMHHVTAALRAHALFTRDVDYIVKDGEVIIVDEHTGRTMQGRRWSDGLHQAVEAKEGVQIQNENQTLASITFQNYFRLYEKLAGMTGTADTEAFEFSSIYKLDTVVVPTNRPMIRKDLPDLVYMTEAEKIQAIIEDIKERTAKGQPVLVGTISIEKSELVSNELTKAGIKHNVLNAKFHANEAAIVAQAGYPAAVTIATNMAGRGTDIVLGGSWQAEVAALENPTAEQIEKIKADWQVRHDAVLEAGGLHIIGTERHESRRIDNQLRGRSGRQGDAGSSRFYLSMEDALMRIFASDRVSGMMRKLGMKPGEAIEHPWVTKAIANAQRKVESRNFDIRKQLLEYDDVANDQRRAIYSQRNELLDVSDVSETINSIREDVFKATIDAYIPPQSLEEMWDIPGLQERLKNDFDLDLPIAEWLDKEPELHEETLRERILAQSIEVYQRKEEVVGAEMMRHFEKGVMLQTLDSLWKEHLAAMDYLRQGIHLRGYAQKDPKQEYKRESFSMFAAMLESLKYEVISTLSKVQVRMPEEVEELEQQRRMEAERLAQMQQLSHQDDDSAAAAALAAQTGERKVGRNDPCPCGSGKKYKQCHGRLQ

Structure (SMILES)	Percent Effect [1]	Percent Effect [2]	Percent Effect [3]	Percent Effect [4]	Percent Effect [5]	Percent Effect [6]	Percent Effect ([7]; 33.3 µM)	Percent Effect [8]	Percent Effect [9]	Percent Effect [10]	Percent Effect [11]	Percent Effect [12]	Percent Effect [13]	PXC50 ([14]; MAX_EFFECT 13.49809886)	PXC50 ([14]; MAX_EFFECT 17.06263499)	Percent Effect ([7]; 30 µM)
CN(Cc1cccnc1)[C@@H]1CN(CC2CC2)[C@@H]2CCCO[C@H]12	-1.86%	2.67%	3.49%	2.59%	2.23%	-4.05%	-57.2%	3.42%	-1.28%	-18%	2.08%	5%	-8.32%			
CCS(=O)(=O)N[C@@H]1CN(Cc2cc(C)on2)C[C@@H]2CCCO[C@@H]21	-5.04%	8.11%	4.25%	0.656%	19%	1.66%	4.71%	6.27%	-3.3%	1.95%	6.45%	18.5%	-4.16%			
CS(=O)(=O)N1CCC(C(=O)N2CCC3(CC2)OCCCO3)CC1	-4.7%	20.8%	3.34%	-4.81%	-12.3%	5.23%	3.23%	12.2%	14.4%	-32.1%	6.35%	21.8%	-10.8%			
Oc1cc(Cl)cc(Cl)c1														< 3	< 3	
c1ccc(CN2CC[C@]3(C[C@@H](Oc4ccccn4)CO3)C2)nc1	-4.14%	18.7%	-1.57%	-1.39%	-5.45%	-0.394%	0.233%	5.02%	17.7%	-36.4%	2.13%	14.1%	-0.948%			-12.4%
